# What was measured:
# Experiment in all cases: DAPPL (digital affinity profiling via proximity ligation, sequencing); 10 mM Tris-HCl pH 7.5, 50 mM NaCl, 1 mM DTT, 4% glycerol, room temperature, 30 min; GST-TFs on glutathione beads, 16-mer random dsDNA library, 0.1% formaldehyde crosslink after washing; high values mean tight binding
# Settings in all cases: protein: recombinant; tags: N-terminal GST; dsDNA, one strand shown
# ERF = target: T1, ERF (Homo sapiens, UniProt P50548 1-548)
# T1 sequence: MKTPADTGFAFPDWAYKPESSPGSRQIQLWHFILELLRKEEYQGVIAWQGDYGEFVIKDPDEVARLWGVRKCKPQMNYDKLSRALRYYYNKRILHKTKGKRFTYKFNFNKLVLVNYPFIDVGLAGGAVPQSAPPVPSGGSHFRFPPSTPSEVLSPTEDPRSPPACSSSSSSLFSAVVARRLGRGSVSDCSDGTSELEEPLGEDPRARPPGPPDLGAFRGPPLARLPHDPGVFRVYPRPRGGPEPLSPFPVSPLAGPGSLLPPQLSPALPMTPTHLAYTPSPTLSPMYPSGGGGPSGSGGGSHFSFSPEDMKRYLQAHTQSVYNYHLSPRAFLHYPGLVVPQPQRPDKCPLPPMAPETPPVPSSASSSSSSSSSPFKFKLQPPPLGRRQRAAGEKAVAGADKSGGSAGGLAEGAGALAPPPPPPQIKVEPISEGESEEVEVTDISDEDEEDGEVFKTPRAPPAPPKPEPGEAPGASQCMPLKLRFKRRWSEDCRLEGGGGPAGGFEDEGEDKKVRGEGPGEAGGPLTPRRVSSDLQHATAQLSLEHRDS
# Outline: (§1)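 Binding signal is each hexamer's read frequency for a factor divided by its frequency in the tag-only sample. The factors were GST-fused human transcription factors from yeast, captured on glutathione beads, DNA-barcoded and pooled with that sample. Pools were incubated with 200 nmole of a random double-stranded 16-mer DNA library in Tris/NaCl/DTT/glycerol buffer at room temperature for 30 min, then washed, crosslinked with 0.1% formaldehyde, proximity-ligated with BsaI/T4 ligase (1 h, 37 °C), PCR-amplified and sequenced on an Illumina NextSeq500.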
# ETV3L = target: T2, ETV3L (Homo sapiens, UniProt Q6ZN32 1-361)
# T2 sequence: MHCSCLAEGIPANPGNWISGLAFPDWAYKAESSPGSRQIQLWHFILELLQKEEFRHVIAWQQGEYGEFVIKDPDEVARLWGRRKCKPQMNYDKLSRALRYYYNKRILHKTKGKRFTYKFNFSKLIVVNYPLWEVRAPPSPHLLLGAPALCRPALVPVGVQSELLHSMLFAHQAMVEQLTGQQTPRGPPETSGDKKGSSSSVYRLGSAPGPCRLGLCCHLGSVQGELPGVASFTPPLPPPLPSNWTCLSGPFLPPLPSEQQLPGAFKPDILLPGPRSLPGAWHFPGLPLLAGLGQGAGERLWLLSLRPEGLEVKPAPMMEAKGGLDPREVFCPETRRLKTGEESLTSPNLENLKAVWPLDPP
# Outline: as §1
# ETS2 = target: T3, ETS2 (Homo sapiens, UniProt P15036 1-469)
# T3 sequence: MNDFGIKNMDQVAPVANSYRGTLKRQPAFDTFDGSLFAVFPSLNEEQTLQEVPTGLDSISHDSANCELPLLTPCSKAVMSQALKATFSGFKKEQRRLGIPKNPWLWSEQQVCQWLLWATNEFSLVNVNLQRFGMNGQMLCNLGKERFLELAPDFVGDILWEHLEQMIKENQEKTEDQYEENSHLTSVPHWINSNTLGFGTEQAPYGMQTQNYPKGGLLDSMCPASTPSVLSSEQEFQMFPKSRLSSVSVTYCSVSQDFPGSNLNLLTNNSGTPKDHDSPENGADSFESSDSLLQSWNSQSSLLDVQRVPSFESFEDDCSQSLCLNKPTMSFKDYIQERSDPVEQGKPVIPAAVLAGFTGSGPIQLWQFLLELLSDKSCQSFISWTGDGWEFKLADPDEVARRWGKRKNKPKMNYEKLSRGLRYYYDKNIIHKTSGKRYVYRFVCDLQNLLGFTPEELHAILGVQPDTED
# Outline: as §1
# SPDEF = target: T4, SPDEF (Homo sapiens, UniProt O95238 1-335)
# T4 sequence: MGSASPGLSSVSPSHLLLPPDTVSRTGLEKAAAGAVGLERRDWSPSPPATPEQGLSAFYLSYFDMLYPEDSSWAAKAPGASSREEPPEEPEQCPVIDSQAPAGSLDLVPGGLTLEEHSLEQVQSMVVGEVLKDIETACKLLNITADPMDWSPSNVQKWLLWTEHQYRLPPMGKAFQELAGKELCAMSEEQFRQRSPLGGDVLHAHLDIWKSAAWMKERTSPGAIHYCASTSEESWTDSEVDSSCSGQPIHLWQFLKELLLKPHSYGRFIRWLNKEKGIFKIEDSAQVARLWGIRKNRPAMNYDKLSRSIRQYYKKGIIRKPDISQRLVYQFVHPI
# Outline: as §1
# ETV7 = target: T5, ETV7 (Homo sapiens, UniProt Q9Y603 1-341)
# T5 sequence: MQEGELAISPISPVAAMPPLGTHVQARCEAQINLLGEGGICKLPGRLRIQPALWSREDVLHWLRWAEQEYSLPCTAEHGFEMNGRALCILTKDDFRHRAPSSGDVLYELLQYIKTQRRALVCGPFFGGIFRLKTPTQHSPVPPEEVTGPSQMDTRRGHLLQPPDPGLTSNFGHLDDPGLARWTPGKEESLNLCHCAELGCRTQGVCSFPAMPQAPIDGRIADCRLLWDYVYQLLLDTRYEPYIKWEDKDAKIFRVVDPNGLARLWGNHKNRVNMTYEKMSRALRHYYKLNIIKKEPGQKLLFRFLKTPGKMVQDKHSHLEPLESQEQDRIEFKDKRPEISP
# Outline: as §1
# ELF5 = target: T6, ELF5 (Homo sapiens, UniProt Q9UKW6-2 1-255)
# T6 sequence: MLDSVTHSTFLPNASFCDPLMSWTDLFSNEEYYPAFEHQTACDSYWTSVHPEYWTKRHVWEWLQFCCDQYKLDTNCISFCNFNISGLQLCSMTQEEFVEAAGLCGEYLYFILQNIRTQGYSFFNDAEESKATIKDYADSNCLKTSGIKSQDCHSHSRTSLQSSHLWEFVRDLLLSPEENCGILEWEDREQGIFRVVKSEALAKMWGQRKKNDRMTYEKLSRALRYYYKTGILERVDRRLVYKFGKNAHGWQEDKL
# Outline: as §1
# ETV3 = target: T7, ETV3 (Homo sapiens, UniProt P41162-2 1-143)
# T7 sequence: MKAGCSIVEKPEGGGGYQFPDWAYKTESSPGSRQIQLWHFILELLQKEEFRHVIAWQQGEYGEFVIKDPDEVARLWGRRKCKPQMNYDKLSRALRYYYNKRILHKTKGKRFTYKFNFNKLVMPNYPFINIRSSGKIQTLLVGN
# Outline: as §1
# ETV6 = ETV6 (Homo sapiens, UniProt P41212 1-452)
# Chain of ETV6 (P41212 whole entry): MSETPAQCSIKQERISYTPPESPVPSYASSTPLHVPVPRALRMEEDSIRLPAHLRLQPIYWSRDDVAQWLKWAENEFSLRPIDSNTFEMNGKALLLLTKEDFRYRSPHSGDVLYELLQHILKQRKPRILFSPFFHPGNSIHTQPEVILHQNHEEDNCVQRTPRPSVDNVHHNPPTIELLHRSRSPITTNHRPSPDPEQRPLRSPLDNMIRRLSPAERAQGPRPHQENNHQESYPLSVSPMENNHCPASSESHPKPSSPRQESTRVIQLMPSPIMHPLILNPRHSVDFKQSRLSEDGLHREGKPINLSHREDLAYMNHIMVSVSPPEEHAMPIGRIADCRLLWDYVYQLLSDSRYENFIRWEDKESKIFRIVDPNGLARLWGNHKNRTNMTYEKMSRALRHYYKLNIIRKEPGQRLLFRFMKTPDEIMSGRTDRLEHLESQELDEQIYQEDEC
# Outline: as §1
Sequence,binding signal (ERF),binding signal (ETV3L),binding signal (ETS2),binding signal (SPDEF),binding signal (ETV7),binding signal (ELF5),binding signal (ETV3),binding signal (ETV6)
TGTTCA,"1.32 fold enrichment (6-mer frequency, TF over GST control)","1.23 fold enrichment (6-mer frequency, TF over GST control)","1.2 fold enrichment (6-mer frequency, TF over GST control)","1.3 fold enrichment (6-mer frequency, TF over GST control)","1.25 fold enrichment (6-mer frequency, TF over GST control)","1.2 fold enrichment (6-mer frequency, TF over GST control)","1.25 fold enrichment (6-mer frequency, TF over GST control)","1.14 fold enrichment (6-mer frequency, TF over GST control)"
AATTCA,"1.22 fold enrichment (6-mer frequency, TF over GST control)","1.35 fold enrichment (6-mer frequency, TF over GST control)","1.39 fold enrichment (6-mer frequency, TF over GST control)","1.24 fold enrichment (6-mer frequency, TF over GST control)","1.28 fold enrichment (6-mer frequency, TF over GST control)","1.3 fold enrichment (6-mer frequency, TF over GST control)","1.31 fold enrichment (6-mer frequency, TF over GST control)","1.23 fold enrichment (6-mer frequency, TF over GST control)"
CCATCT,"1.41 fold enrichment (6-mer frequency, TF over GST control)","1.35 fold enrichment (6-mer frequency, TF over GST control)","1.35 fold enrichment (6-mer frequency, TF over GST control)","1.11 fold enrichment (6-mer frequency, TF over GST control)","1.33 fold enrichment (6-mer frequency, TF over GST control)","1.27 fold enrichment (6-mer frequency, TF over GST control)","1.25 fold enrichment (6-mer frequency, TF over GST control)","1.25 fold enrichment (6-mer frequency, TF over GST control)"
TGAACC,"1.08 fold enrichment (6-mer frequency, TF over GST control)","1.2 fold enrichment (6-mer frequency, TF over GST control)","1.24 fold enrichment (6-mer frequency, TF over GST control)","1.16 fold enrichment (6-mer frequency, TF over GST control)","1.06 fold enrichment (6-mer frequency, TF over GST control)","1.09 fold enrichment (6-mer frequency, TF over GST control)","1.12 fold enrichment (6-mer frequency, TF over GST control)","1.11 fold enrichment (6-mer frequency, TF over GST control)"
TACTGC,"1.14 fold enrichment (6-mer frequency, TF over GST control)","1.17 fold enrichment (6-mer frequency, TF over GST control)","1.2 fold enrichment (6-mer frequency, TF over GST control)","1.26 fold enrichment (6-mer frequency, TF over GST control)","1.2 fold enrichment (6-mer frequency, TF over GST control)","1.17 fold enrichment (6-mer frequency, TF over GST control)","1.31 fold enrichment (6-mer frequency, TF over GST control)","1.26 fold enrichment (6-mer frequency, TF over GST control)"
GATTTG,"1.12 fold enrichment (6-mer frequency, TF over GST control)","1.18 fold enrichment (6-mer frequency, TF over GST control)","1.14 fold enrichment (6-mer frequency, TF over GST control)","1.19 fold enrichment (6-mer frequency, TF over GST control)","1.15 fold enrichment (6-mer frequency, TF over GST control)","1.05 fold enrichment (6-mer frequency, TF over GST control)","1.1 fold enrichment (6-mer frequency, TF over GST control)","1.09 fold enrichment (6-mer frequency, TF over GST control)"
AATAAC,"1.33 fold enrichment (6-mer frequency, TF over GST control)","1.22 fold enrichment (6-mer frequency, TF over GST control)","1.27 fold enrichment (6-mer frequency, TF over GST control)","1.21 fold enrichment (6-mer frequency, TF over GST control)","1.25 fold enrichment (6-mer frequency, TF over GST control)","1.31 fold enrichment (6-mer frequency, TF over GST control)","1.23 fold enrichment (6-mer frequency, TF over GST control)","1.36 fold enrichment (6-mer frequency, TF over GST control)"
CCCCCA,"1.06 fold enrichment (6-mer frequency, TF over GST control)","1.21 fold enrichment (6-mer frequency, TF over GST control)","1.19 fold enrichment (6-mer frequency, TF over GST control)","1.22 fold enrichment (6-mer frequency, TF over GST control)","1.11 fold enrichment (6-mer frequency, TF over GST control)","1.24 fold enrichment (6-mer frequency, TF over GST control)","1.3 fold enrichment (6-mer frequency, TF over GST control)","1.19 fold enrichment (6-mer frequency, TF over GST control)"
AGGAAA,"1.34 fold enrichment (6-mer frequency, TF over GST control)","1.37 fold enrichment (6-mer frequency, TF over GST control)","1.48 fold enrichment (6-mer frequency, TF over GST control)","1.31 fold enrichment (6-mer frequency, TF over GST control)","1.46 fold enrichment (6-mer frequency, TF over GST control)","2.19 fold enrichment (6-mer frequency, TF over GST control)","1.52 fold enrichment (6-mer frequency, TF over GST control)","1.75 fold enrichment (6-mer frequency, TF over GST control)"
CCGTCC,"1.51 fold enrichment (6-mer frequency, TF over GST control)","1.38 fold enrichment (6-mer frequency, TF over GST control)","1.38 fold enrichment (6-mer frequency, TF over GST control)","1.55 fold enrichment (6-mer frequency, TF over GST control)","1.27 fold enrichment (6-mer frequency, TF over GST control)","1.36 fold enrichment (6-mer frequency, TF over GST control)","1.51 fold enrichment (6-mer frequency, TF over GST control)","1.29 fold enrichment (6-mer frequency, TF over GST control)"
TGATGT,"1.16 fold enrichment (6-mer frequency, TF over GST control)","1.21 fold enrichment (6-mer frequency, TF over GST control)","1.29 fold enrichment (6-mer frequency, TF over GST control)","1.26 fold enrichment (6-mer frequency, TF over GST control)","1.18 fold enrichment (6-mer frequency, TF over GST control)","1.23 fold enrichment (6-mer frequency, TF over GST control)","1.15 fold enrichment (6-mer frequency, TF over GST control)","1.22 fold enrichment (6-mer frequency, TF over GST control)"
GAATCC,"1.12 fold enrichment (6-mer frequency, TF over GST control)","1.11 fold enrichment (6-mer frequency, TF over GST control)","1.13 fold enrichment (6-mer frequency, TF over GST control)","1.54 fold enrichment (6-mer frequency, TF over GST control)","1.18 fold enrichment (6-mer frequency, TF over GST control)","1.03 fold enrichment (6-mer frequency, TF over GST control)","1.14 fold enrichment (6-mer frequency, TF over GST control)","1.08 fold enrichment (6-mer frequency, TF over GST control)"
